# According to the supplement of paper PMC10077471:
# In all, about 1,900 compounds were measured (“excess over highest single agent (ExcessHSA) synergy score, 6x6 matrix”: median about -83, lowest 2% from about -370 on). The sample as a whole holds a higher share of the lowest values than the screen did.
# System: NCI-H446
# Experiment: excess over highest single agent (ExcessHSA) synergy score, 6x6 matrix; higher = less synergy (more negative = stronger synergy)
# Details: 72 h; CellTiter-Glo viability
row,SMILES,excess over highest single agent
1,CN(C)Cc1c(C(=O)NCCOc2ccc(C(=O)NO)cc2)oc2ccccc12 + Cc1sc2c(c1C)C(c1ccc(Cl)cc1)=N[C@@H](CC(=O)OC(C)(C)C)c1nnc(C)n1-2 [NCGC00250412-19],-152
2,CC(C)(C)OC(=O)CN(Cc1ccc(Cl)cc1)Cc1ccc([N+](=O)[O-])s1 + Cc1sc2c(c1C)C(c1ccc(Cl)cc1)=N[C@@H](CC(=O)OC(C)(C)C)c1nnc(C)n1-2 [NCGC00250412-19],27
3,CCOC(=O)N1CCN([N+]([O-])=NOc2ccc([N+](=O)[O-])cc2[N+](=O)[O-])CC1 + Cc1sc2c(c1C)C(c1ccc(Cl)cc1)=N[C@@H](CC(=O)OC(C)(C)C)c1nnc(C)n1-2 [NCGC00250412-19],-84.4
4,CNC(=O)c1ccc(N2C(=S)N(c3ccc(C#N)c(C(F)(F)F)c3)C(=O)C23CCC3)cc1F + Cc1sc2c(c1C)C(c1ccc(Cl)cc1)=N[C@@H](CC(=O)OC(C)(C)C)c1nnc(C)n1-2 [NCGC00250412-19],-51.1
5,O=C(O)c1ccc2cc(-c3ccc(O)c(C45CC6CC(CC(C6)C4)C5)c3)ccc2c1 + Cc1sc2c(c1C)C(c1ccc(Cl)cc1)=N[C@@H](CC(=O)OC(C)(C)C)c1nnc(C)n1-2 [NCGC00250412-19],-225
6,Oc1ccc([C@@H]2Oc3ccc(O)cc3[C@@H]3CCC[C@@H]32)cc1 + Cc1sc2c(c1C)C(c1ccc(Cl)cc1)=N[C@@H](CC(=O)OC(C)(C)C)c1nnc(C)n1-2 [NCGC00250412-19],-48.9
7,CN1CCN(c2ncc(-c3cc(Cl)cc(Cl)c3Cl)c(N)n2)CC1 + Cc1sc2c(c1C)C(c1ccc(Cl)cc1)=N[C@@H](CC(=O)OC(C)(C)C)c1nnc(C)n1-2 [NCGC00250412-19],-219
8,O=C(c1ccc(Nc2nccc(-c3cc4ccccc4s3)n2)cc1)N1CCC(N2CCCC2)CC1 + Cc1sc2c(c1C)C(c1ccc(Cl)cc1)=N[C@@H](CC(=O)OC(C)(C)C)c1nnc(C)n1-2 [NCGC00250412-19],-181
9,N#Cc1cc(NC(=O)Nc2nnc(-c3ccncc3)s2)ccc1-c1cn[nH]c1 + Cc1sc2c(c1C)C(c1ccc(Cl)cc1)=N[C@@H](CC(=O)OC(C)(C)C)c1nnc(C)n1-2 [NCGC00250412-19],313
10,O=C(O)CCNc1cc(N2CCc3ccccc3CC2)nc(-c2ccccn2)n1 + Cc1sc2c(c1C)C(c1ccc(Cl)cc1)=N[C@@H](CC(=O)OC(C)(C)C)c1nnc(C)n1-2 [NCGC00250412-19],-73
11,CS[C@H]1SC[C@H]2C(=O)N(C)[C@@H](C(C)C)C(=O)OC[C@@H](NC(=O)c3cnc4ccccc4n3)C(=O)N[C@@H](C)C(=O)N(C)[C@@H]1C(=O)N(C)[C@@H](C(C)C)C(=O)OC[C@@H](NC(=O)c1cnc3ccccc3n1)C(=O)N[C@@H](C)C(=O)N2C + Cc1sc2c(c1C)C(c1ccc(Cl)cc1)=N[C@@H](CC(=O)OC(C)(C)C)c1nnc(C)n1-2 [NCGC00250412-19],15.3
12,O=C1CSC(=O)N1C(CCc1ccncc1)COc1ccc(-c2cccc([N+](=O)[O-])c2)cc1 (configuration not stated) + Cc1sc2c(c1C)C(c1ccc(Cl)cc1)=N[C@@H](CC(=O)OC(C)(C)C)c1nnc(C)n1-2 [NCGC00250412-19],-96.7
13,O=C(OCC#CCSc1nnc(-c2cccc3ccccc23)o1)c1cc2ccccc2s1 + Cc1sc2c(c1C)C(c1ccc(Cl)cc1)=N[C@@H](CC(=O)OC(C)(C)C)c1nnc(C)n1-2 [NCGC00250412-19],-169
14,COc1ccc2c(c1)CC[C@H](CN(C)CC(=O)O)[C@@H]2c1ccccc1 + Cc1sc2c(c1C)C(c1ccc(Cl)cc1)=N[C@@H](CC(=O)OC(C)(C)C)c1nnc(C)n1-2 [NCGC00250412-19],-220
15,CC(C)n1cnc2c(NCCCCCCNC(=O)OC(C)(C)C)nc(NCCO)nc21 + Cc1sc2c(c1C)C(c1ccc(Cl)cc1)=N[C@@H](CC(=O)OC(C)(C)C)c1nnc(C)n1-2 [NCGC00250412-19],-65.3
16,CC1=C(C(=O)Nc2cc3cn[nH]c3cc2F)C(c2ccc(Cl)cc2F)N=C(c2ccnc(Cl)c2)N1 (configuration not stated) + Cc1sc2c(c1C)C(c1ccc(Cl)cc1)=N[C@@H](CC(=O)OC(C)(C)C)c1nnc(C)n1-2 [NCGC00250412-19],-142
17,Cn1c(=O)c(-c2c(Cl)cccc2Cl)cc2cnc(Nc3cccc(C(=O)O)c3)nc21 + Cc1sc2c(c1C)C(c1ccc(Cl)cc1)=N[C@@H](CC(=O)OC(C)(C)C)c1nnc(C)n1-2 [NCGC00250412-19],-131
18,CNC(=O)c1ccc(N2C(=S)N(c3cnc(C#N)c(C(F)(F)F)c3)C(=O)C23CCC3)cc1F + Cc1sc2c(c1C)C(c1ccc(Cl)cc1)=N[C@@H](CC(=O)OC(C)(C)C)c1nnc(C)n1-2 [NCGC00250412-19],-9.84
19,Cc1ccc2nc(NC(=O)CSc3nc4c(c(=O)n3-c3ccccc3)SCC4)sc2c1 + Cc1sc2c(c1C)C(c1ccc(Cl)cc1)=N[C@@H](CC(=O)OC(C)(C)C)c1nnc(C)n1-2 [NCGC00250412-19],84.8
20,Cc1cc(=O)c2c(O)c3c(O)cc(=O)c4c3c3c(cc(O)c1c23)C(C)(C)C=4O + Cc1sc2c(c1C)C(c1ccc(Cl)cc1)=N[C@@H](CC(=O)OC(C)(C)C)c1nnc(C)n1-2 [NCGC00250412-19],-128
21,CN(C)CCOc1cc(-c2cn[nH]c2)ccc1NC(=O)C1COc2ccccc2O1 (configuration not stated) + Cc1sc2c(c1C)C(c1ccc(Cl)cc1)=N[C@@H](CC(=O)OC(C)(C)C)c1nnc(C)n1-2 [NCGC00250412-19],-160
22,Cc1cc(OCCCc2c(C(=O)O)n(Cc3cccnc3)c3c(-c4c(COc5ccc(N6CCN([S+](C)(=O)[O-])CC6)cc5)nn(C)c4C)cccc23)cc(C)c1Cl + Cc1sc2c(c1C)C(c1ccc(Cl)cc1)=N[C@@H](CC(=O)OC(C)(C)C)c1nnc(C)n1-2 [NCGC00250412-19],-31.2
